According to PubChem BioAssay AID1645857 (Buhrlage Lab, Dana-Farber Cancer Institute and Novartis …, 2021):
The whole screen tested about 47,000 compounds, of which about 1,400 (3%) were called active. The full list was thinned out, with actives kept by preference. A number with no mark means an inactive call. No stated cut-off is given here; in the data, active means inhibition above about 30%; inactive means the rest.

biological target: Ubiquitin carboxyl-terminal hydrolase 28 (Homo sapiens) (UniProt Q96RU2); assay: blocks human USP28 ubiquitin-rhodamine cleavage (AID 1645857); settings: purified USP28, Ub-rhodamine cleavage fluorescence, 30 min; at 25 µM; active compounds read high
Sequence (Q96RU2 whole entry, looked up): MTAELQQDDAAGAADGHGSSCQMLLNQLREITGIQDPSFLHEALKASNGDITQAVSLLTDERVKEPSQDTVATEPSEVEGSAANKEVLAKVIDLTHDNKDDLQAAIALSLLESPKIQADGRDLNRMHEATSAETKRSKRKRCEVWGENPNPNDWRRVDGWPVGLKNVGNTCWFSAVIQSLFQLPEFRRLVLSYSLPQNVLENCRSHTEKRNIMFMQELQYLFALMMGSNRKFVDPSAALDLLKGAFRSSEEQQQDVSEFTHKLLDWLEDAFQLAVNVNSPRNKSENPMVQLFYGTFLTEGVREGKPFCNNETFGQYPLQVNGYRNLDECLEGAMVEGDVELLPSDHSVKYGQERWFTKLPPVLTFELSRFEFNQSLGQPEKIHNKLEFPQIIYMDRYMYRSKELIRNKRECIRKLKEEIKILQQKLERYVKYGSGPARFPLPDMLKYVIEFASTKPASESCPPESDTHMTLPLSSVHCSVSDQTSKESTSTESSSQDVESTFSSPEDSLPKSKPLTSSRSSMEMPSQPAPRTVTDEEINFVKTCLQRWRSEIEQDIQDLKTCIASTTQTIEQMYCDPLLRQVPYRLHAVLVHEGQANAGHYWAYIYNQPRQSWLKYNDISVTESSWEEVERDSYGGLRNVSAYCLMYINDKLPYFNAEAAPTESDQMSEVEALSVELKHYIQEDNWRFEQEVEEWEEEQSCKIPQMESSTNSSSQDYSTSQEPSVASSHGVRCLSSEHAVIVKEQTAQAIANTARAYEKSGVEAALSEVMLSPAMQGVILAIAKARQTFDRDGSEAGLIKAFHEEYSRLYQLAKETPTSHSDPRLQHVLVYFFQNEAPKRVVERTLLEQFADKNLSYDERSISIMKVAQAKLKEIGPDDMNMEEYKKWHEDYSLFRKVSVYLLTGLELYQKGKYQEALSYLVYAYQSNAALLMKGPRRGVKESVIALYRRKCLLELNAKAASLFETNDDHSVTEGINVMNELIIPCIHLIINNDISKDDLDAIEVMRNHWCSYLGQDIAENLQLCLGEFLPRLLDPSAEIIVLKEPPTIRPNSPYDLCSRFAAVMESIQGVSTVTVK

Going from `CCN1CCC2(CC1)OC(=O)C(C)=C2C(=O)NCc1ccccc1OC` to `COc1ccccc1CNC(=O)c1c(O)c2cccnc2n(-c2ccccc2)c1=O`, the inhibition falls from -9.74% to -16.9%.

First: O=C(CCc1nnc2ccc(N3CCOCC3)nn12)N1CCC(Cc2ccccc2)CC1
Second: CC1CCN(S(=O)(=O)N2CCCC(C(=O)NC3CCN(Cc4ccccc4)CC3)C2)CC1 (configuration not stated)
The inhibition of the first is higher: 3.03% for the first, -8.49% for the second.

First: CC(C)C(=O)Nc1nc2ccc(CCC(=O)Nc3ccc(F)cc3)cc2s1
Second: CCCC(=O)Nc1nc2ccc(CCC(=O)NCc3ccc(F)cc3)cc2s1
The inhibition of the first is higher: -0.104% for the first, -4.54% for the second.

Going from `CCC(=O)Nc1ccccc1SCC(=O)N1c2ccccc2CC1C` (configuration not stated) to `COc1ccc(C)cc1NC(=O)Cn1c(=O)nc(N(C)c2ccccc2)c2ccccc21`, the inhibition rises from 10.9% to 20.4%.

First: CS(=O)(=O)c1ccc(Oc2ncc(-c3cccs3)cn2)cc1
Second: COc1cccc(-c2cnc(C(O)c3sccc3C)[nH]2)c1 (configuration not stated)
The inhibition of the first is higher: 3.89% for the first, -14.5% for the second.

Going from `COc1ccc(C(C)=O)cc1CSc1nnc(-c2ccccc2OC)n1CCc1ccccc1` to `COc1cc(-c2nnc(SCC(=O)Nc3ccc(Br)cc3)n2CCc2ccccc2)cc(OC)c1OC`, the inhibition falls from 5.07% to -5.36%.

First: CC(C)(C)c1ccc(/C=C/C(=O)NCCCn2ccnc2)cc1
Second: CC(C)(C)C(=O)Nc1ccc(C(=O)Nc2ccc(O)cc2C(=O)O)cc1
The inhibition of the first is lower: -4.88% for the first, 13.9% for the second.

Compared with `COC(=O)c1cc2c(ccn2C)n1CC(=O)NC1CCCC1`, `CCOC(=O)c1cc2c(ccn2C)n1CC(=O)Nc1ccc2c(c1)OCCO2` is higher in inhibition: -250% for the first, -34.6% for the second.

First: CCCCCCCCCCC(C)C1CC(=O)NC(C(C)O)C(=O)NC(C)C(=O)NC(C)C(=O)NC(CCC(N)=O)C(=O)NC(Cc2ccc(O)cc2)C(=O)NC(C(C)CC)C(=O)O1 (configuration not stated)
Second: CCc1ccc(-n2c(SC(CC)C(=O)NCCOC)nc3n[nH]c(C)c3c2=N)cc1 (configuration not stated)
The inhibition of the first is higher: -4.03% for the first, -17.1% for the second.

Compared with `Cc1cc(=O)[nH]c(C2CN(C(=O)c3cccc4c3OCCO4)CCO2)n1` (configuration not stated), `O=C(Cn1cc(C(F)(F)F)ccc1=O)Nc1ccc2c(c1)OCCO2` is higher in inhibition: -1.67% for the first, 15.1% for the second.

Compared with `CCOc1ccc(Nc2nc(O)c(CC(=O)Nc3cccc(C)c3)s2)cc1`, `Cc1ccc(Nc2nc(O)c(CC(=O)Nc3ccc(C(C)C)cc3)s2)cc1C` is lower in inhibition: 27.4% for the first, -1.13% for the second.

Going from `CC(Nc1nc2ccccc2nc1NS(=O)(=O)c1cc(Cl)ccc1Cl)c1ccccc1` (configuration not stated) to `O=C(NCCc1ccccc1)c1ccc2c(=O)nc3c(-c4ccccc4F)n[nH]n3c2c1`, the inhibition rises from -235% to -8.97%.

Compared with `CC(=O)C(CC(=O)N1CCCC1)C(=O)Nc1ccc(Cl)cc1` (configuration not stated), `CC1CCCCN1CC(=O)N1CCc2cc(S(N)(=O)=O)ccc21` (configuration not stated) is lower in inhibition: 8.14% for the first, -35.3% for the second.

Going from `CC1CCN(c2ccc(C(=O)NCc3ccc(F)cc3)cc2[N+](=O)[O-])CC1` to `O=C(NCCc1ccc(O)cc1)c1cc(Br)ccc1-n1cnnn1`, the inhibition rises from 0.654% to 8.86%.

First: O=C(Cn1c(=O)n(Cc2ccc3c(c2)OCO3)c(=O)c2ccccc21)NCc1ccco1
Second: COc1ccccc1-c1ccc2nnc(SCC(=O)Nc3ccc4c(c3)OCCO4)n2n1
The inhibition of the first is higher: 26.3% for the first, 3.38% for the second.

Going from `Cn1ccc(NC(=O)CN2[C@H](Cc3ccccc3)C[C@]3(C)NC(=O)CCC[C@H]23)n1` to `COC(=O)c1cccnc1-n1c(=O)c2cccnc2n(CC(=O)Nc2ccc(C)c(F)c2)c1=O`, the inhibition falls from -3.27% to -12.4%.

First: Fc1cccc(Nc2nc(-c3ccncc3)nc3c2CCC3)c1
Second: O=C(CCc1csc(NC(=O)c2ccc(=O)[nH]c2)n1)NCCc1c[nH]c2ccccc12
The inhibition of the first is higher: 5.32% for the first, -13.5% for the second.

Going from `Cc1nc(SCC#N)c2oc3ccccc3c2n1` to `Cc1ccc(-c2nnc(CCC(=O)O)o2)cc1`, the inhibition rises from -1.32% to -0.555%.

`CCOc1ccccc1OC(=O)c1cc(-c2cc(OC)c(OC)c(OC)c2)nc2ccccc12` gave an inhibition of -10%.

With `COc1ccccc1CNC(=O)c1nc(N2CCSCC2)c2cn(C)nc2n1` the inhibition was 32.8% (active).
In the case of `O=C(Cc1cccc2ccccc12)Nc1nc2ccc(F)cc2s1`, the inhibition is reported as 55.7% (active).
For `CN(C)CCCNC(=O)/C=C/c1ccc(OCc2c(F)cccc2Cl)cc1`, the inhibition was 34.5% (active).
For `Oc1cccc2nc3c(O)cccc3nc12`, the inhibition was 61.8% (active).
With `Cc1ccc(NC(=O)Cc2sc(Nc3ccc(C)cc3)nc2O)cc1` the inhibition was 75.6% (active).
With `O=C(NCCc1ccccc1)c1ccc2c(=O)n(Cc3ccco3)c(=O)n(Cc3cccc([N+](=O)[O-])c3)c2c1` the inhibition was 73.4% (active).
In the case of `O=C(Cn1cnc2c(sc3ccccc32)c1=O)Nc1ccc2c(c1)OCCO2`, the inhibition is reported as 38.1% (active).
`CN(c1ccccc1)c1nc(=O)n(CC(=O)Nc2ccc3c(c2)OCCO3)c2ccccc12` was tested, and the inhibition was 41.9% (active).
In the case of `CSc1nc2c(c(Nc3ccc(C(C)=O)cc3)n1)CCC2`, the inhibition is reported as 53.2% (active).
`CC(C)(C)C(=O)Nc1ccc(SCc2nnc(-c3ccccc3)o2)cc1` was tested, and the inhibition was 64% (active).
